Compound activity as filed in PubChem.
UGM FP inh = M. tuberculosis UGM enzyme inhibitors, primary screen, biochemical, fluorescence polarization, single point. inhibition, % at 10 µM. purified UGM, fluorescence polarization probe displacement. 320,000 compounds, 0.06% hits; in the data active means inhibition above about 10%, passing the limit was not always enough
Rv3671c inh = Rv3671c serine protease inhibitors, primary screen, biochemical, fluorescence polarization, M. tuberculosis H37Rv; P9WHR9; inhibition, % at 5.96 µM; 320,000 compounds, 0.048% hits; AID 2606, 2010; in the data active means inhibition above about 38%;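 further: extracellular domain of Rv3671c used as enzyme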
Target sequence (P9WHR9 whole entry, looked up, the tested form may be a part): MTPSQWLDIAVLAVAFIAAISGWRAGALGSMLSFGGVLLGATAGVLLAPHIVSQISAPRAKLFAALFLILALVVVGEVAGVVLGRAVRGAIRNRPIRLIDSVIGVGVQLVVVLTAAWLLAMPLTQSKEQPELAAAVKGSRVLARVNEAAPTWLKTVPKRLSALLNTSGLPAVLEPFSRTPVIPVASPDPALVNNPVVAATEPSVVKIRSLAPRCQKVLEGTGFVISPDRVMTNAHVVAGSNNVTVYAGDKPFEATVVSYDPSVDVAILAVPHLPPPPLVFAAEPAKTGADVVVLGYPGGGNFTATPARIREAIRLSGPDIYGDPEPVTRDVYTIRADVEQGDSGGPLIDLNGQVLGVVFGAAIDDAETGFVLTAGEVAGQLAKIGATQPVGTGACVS
GDH-TPI counter-1 = GDH-TPI coupling enzyme inhibitors, primary screen, artefact control for M. tuberculosis FBA inhibitor project, biochemical, absorbance, full deck | GDH-TPI coupled enzyme counterscreen, NADH absorbance | 360,000 compounds, 1.2% hits | inhibition, % at 4.8 µM; in the data active means inhibition above about 30%
FBA Mtb inh = Mtb FBA enzyme inhibitors, primary screen, biochemical, fluorescence, strain H37Rv. Fructose-bisphosphate aldolase (Mycobacterium tuberculosis (strain ATCC 25618 / H37Rv)), …. purified M. tuberculosis FBA, fluorescence read-out. inhibition, % at 1 µM. 360,000 compounds, 2.3% hits
Mtb FBA confirm = M. tuberculosis aldolase blockers, biochemical, fluorescence, strain H37Rv, confirmation; shares compounds with FBA Mtb inh; purified M. tuberculosis FBA, fluorescence read-out; inhibition, % at 1 µM; 5,600 compounds, 78% hits; AID 651616, 2012
GDH-TPI counter-2 = GDH-TPI coupling enzyme inhibitors, artefact control for M. tuberculosis FBA inhibitor project, biochemical, fluorescence, high throughput | shares compounds with FBA Mtb inh | GDH-TPI coupled enzyme counterscreen | inhibition, % at 1 µM | 5,600 compounds, 81% hits; in the data active means inhibition above about 10%
Each line names hits and unclear results; the compound was inactive in the other large screens (follow-up assays come after a bar, where shown). Shown are actives, neighbours in structure and some others; about 3.5% of the full set was active somewhere. Unless noted, no stated cut-off is given here; in the data, active means inhibition above about 27%; inactive means the rest.

O=C(CN1CCCCCC1)NCC1CCCO1 (configuration not stated)	FBA Mtb inh 97 | Mtb FBA confirm 80 | GDH-TPI counter-2 73
O=C(O)/C=C\c1cn(-c2ccccc2)nc1-c1cc2ccccc2o1	FBA Mtb inh 76.5 | Mtb FBA confirm 124.0 | GDH-TPI counter-2 101.0
CN1C(=O)N(C)C(=O)C2(Cc3c(ccc4ccccc34)N(C)C2)C1=O	none
CCNC(=O)NC(=O)COC(=O)c1ccccc1SCC(=O)NC(=O)NCC	FBA Mtb inh 79.0 | Mtb FBA confirm inactive | GDH-TPI counter-2 inactive
CCOC(=O)c1n[nH]n2c1nc(=O)c1ccccc12	FBA Mtb inh 32.5 (no result: Rv3671c inh) | Mtb FBA confirm 116.3 | GDH-TPI counter-2 108.3
Cc1ccc(-c2nc3ncccc3o2)cc1NC(=O)C(C)C	FBA Mtb inh 55.4 | Mtb FBA confirm inactive | GDH-TPI counter-2 inactive
COC(=O)C(C)Oc1ccc(-c2nccc(-c3ccccn3)n2)cc1 (configuration not stated)	FBA Mtb inh 109.8 | Mtb FBA confirm 68.5 | GDH-TPI counter-2 60.5
COC(=O)c1cnn2c(C)c(Cc3cccc(F)c3)c(C)nc12	FBA Mtb inh 42.5 (no result: UGM FP inh) | Mtb FBA confirm inactive | GDH-TPI counter-2 inactive
COc1ccc(C2NC(=O)c3ccccc3N2)c(OC)c1OC (configuration not stated)	FBA Mtb inh 76.6 (no result: UGM FP inh, Rv3671c inh) | Mtb FBA confirm 74.6 | GDH-TPI counter-2 65.5
CNC(=S)N/N=C/c1ccc(N(C)C)cc1	GDH-TPI counter-1 40.2, FBA Mtb inh 41.6 | Mtb FBA confirm active | GDH-TPI counter-2 active
CC1(C)Cc2ccccc2C(/C(=N\Nc2cccc(Cl)c2)C(N)=O)=N1	none
Cc1nc2c(C(=O)N3CCC4(CC3)OCCO4)cnn2c(C)c1Cc1cccc(Cl)c1	FBA Mtb inh 31.5 | Mtb FBA confirm active | GDH-TPI counter-2 191.5
N=c1oc2cc(O)ccc2cc1C(=O)Nc1ccccn1	none (no result: GDH-TPI counter-1, FBA Mtb inh)
CC(=O)n1c(-c2ccccc2)c(-c2ccccc2)n(C)c1=O	FBA Mtb inh 50 | Mtb FBA confirm 78 | GDH-TPI counter-2 50
O=C(CCc1ccccc1)NNC(=O)c1ccncc1	none
CCN1CCN(c2c(Cl)cccc2NC(=O)c2cc3ccccc3o2)CC1	none
COc1ccc(-c2csc(=Nc3c(C)n(C)n(-c4ccccc4)c3=O)n2C(C)(C)C)cc1	none
O=c1cc(CN2CCc3ccccc32)c2ccc(O)cc2o1	FBA Mtb inh 40.9 | Mtb FBA confirm inactive | GDH-TPI counter-2 inactive
COc1ccccc1-c1cc(C(=O)O)c2c(=O)n(C)c(=O)n(Cc3ccccc3)c2n1	FBA Mtb inh 38.2 | Mtb FBA confirm inactive | GDH-TPI counter-2 inactive
Cc1cc(SCC(=O)NCC2CCCO2)nc2ccccc12 (configuration not stated)	none
Cc1cc(/C=N/NC(=O)c2ccncc2)c(C)n1-c1ccccc1	none
CCCCc1nnc(NC(=O)c2ccccc2OCc2c(C)noc2C)s1	none
COc1ccc(-c2c(C)oc3c(CN4CCN(C)CC4)c(O)ccc3c2=O)cc1	FBA Mtb inh 102 | Mtb FBA confirm 63 | GDH-TPI counter-2 40
O=C1c2ccccc2NC(c2ccccn2)N1c1ccccc1F (configuration not stated)	FBA Mtb inh 62 | Mtb FBA confirm active | GDH-TPI counter-2 199
OCCC1CN(CC2CC2)CCN1Cc1ccc(F)c(F)c1 (configuration not stated)	none
Cc1cc(=O)oc2cc(NC(=S)NNC(=O)c3c(Cl)cnn3C)ccc12	GDH-TPI counter-1 35, FBA Mtb inh 83 | Mtb FBA confirm 43 | GDH-TPI counter-2 28
COc1ccc2nc(-c3ccccc3)[nH]c(=O)c2c1	none (no result: UGM FP inh, Rv3671c inh)
CCc1cc(=O)oc2c(C)c(OC(C)C(=O)N3CC[C@@]4(O)CCCC[C@H]4C3)ccc12 (some centres not stated)	none
O=c1c2ccccc2oc2ccccc12	none (no result: UGM FP inh, Rv3671c inh)
CCCCNc1c(-c2ccc(OC)c(SC(C)CC)c2)nc2cc(C)ccn12 (configuration not stated)	FBA Mtb inh 30.7 (no result: UGM FP inh) | Mtb FBA confirm 92.9 | GDH-TPI counter-2 91.1
CN(C(=O)c1cccc(C#CC(C)(C)O)c1)C1CCCN(Cc2ccccc2F)C1 (configuration not stated)	none
